Here are results for 63 compounds from PubChem BioAssay AID1468 (National Center for Advancing Translational Sciences (NCATS), 2008).

Screen size: about 280,000 compounds; about 1,100 (0.39%) were called active. Entries that show only a call come without a potency. About 7% were inconclusive and are not listed. Calls follow the shape of the dose curve; as a rule, active = well fitted inhibition curve with a large enough effect; inconclusive = small, poorly fitted or top-dose-only effect, or effect the other way; inactive = flat fitted curve, though single readings scatter. The full list was thinned out, with actives kept by preference.
Potency is read from the fitted curve at half-maximal effect.

Microtubule-associated protein tau (Homo sapiens), sequence (P10636 561-689 P618L limits assumed): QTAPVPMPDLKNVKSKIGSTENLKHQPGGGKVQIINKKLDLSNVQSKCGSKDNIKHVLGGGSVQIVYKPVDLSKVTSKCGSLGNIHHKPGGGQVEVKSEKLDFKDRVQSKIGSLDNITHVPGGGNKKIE

For this experiment, the target named is Microtubule-associated protein tau (Homo sapiens) (UniProt P10636). The experiment can be described thus: qHTS for Inhibitors of Tau Fibril Formation, Fluorescence Polarization. Also: nearly all actives have a fitted effect of over 55% in size. The settings on record: K18 P301L tau heparin fibrillization, Alexa594 FP, 6 h; series mostly up to 57.7 µM. A digest of the protocol:
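Compound effects on tau fibrillization are measured by Alexa 594 fluorescence polarization (ex 555, em 632 nm). K18 P301L tau is used at 15 uM with 0.24 uM labeled tracer, and 20 uM heparin induces aggregation over 6 hr at 37 C.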
(qHTS replaces the single test concentration by a dilution series.)
As to `CCC(=O)N1CCc2cc(CNC(=O)Nc3ccccc3Cl)ccc21`, the Potency result was “inactive”.
For the compound `COC(=O)c1scc(-c2ccccc2)c1S(=O)(=O)Nc1ccccc1`, the Potency entry is “inactive”.
For the compound `Cc1c(Cl)cccc1-c1ccc(CNCCCSc2nnnn2C)o1`, the Potency entry is “inactive”.
With `O=C(CCCN1C(=O)/C(=C/c2ccccc2)SC1=S)Nc1ccc(O)cc1`, the Potency entry is “inactive”.
For `CC(=O)c1cccc(Nc2ccc3cc(S(=O)(=O)N4CCC(C)CC4)ccc3n2)c1` the value was 12.6 µM (active); for `Cc1ccc(S(=O)(=O)N2CCCc3cc(NS(=O)(=O)c4cc(C)ccc4C)ccc32)cc1`, “inactive”; for `c1ccc2c(Nc3ccncc3)nc(-c3ccoc3)nc2c1`, “inactive”.
As for `Cc1ccc(OCCSc2nc3ccc(NC(=O)COc4ccc(C)cc4)cc3s2)cc1`, the entry is “inactive”; as for `O=C(O)/C=C/c1cn(-c2ccccc2)nc1-c1cccs1`, “inactive”; as for `c1ccc(CSc2nnc(-c3ccco3)c(-c3ccco3)n2)cc1`, 12.6 µM (active).
As for `O=C(CCC(=O)N1CC2CCCN2c2ccccc21)NCc1ccccc1Cl` (stereo not drawn), the entry is “inactive”; as for `Cc1cccc(C(=O)N2CCc3cc(CNC(=O)Cc4ccc(F)cc4)ccc32)c1`, “inactive”.
On to `COc1cccc(-c2nc(Nc3ccncc3)c3ccccc3n2)c1`, for which the Potency was 14.1 µM (active).
For `CN(C)S(=O)(=O)c1cccc(C(=O)Nc2cccnc2)c1` the value was “inactive”; for `Cc1ccc(C)c(S(=O)(=O)c2nnn3c2nc(N2CCOCC2)c2sccc23)c1`, “inactive”; for `Cc1cccc(N2CCN(C(=O)c3cnc(N4CCCC4)nc3C)CC2)c1C`, “inactive”.
As for `Cc1ccc(-c2nn(-c3ccccc3)cc2C(=O)Nc2cccc(S(=O)(=O)N3CCOCC3)c2)cc1`, the Potency is 14.1 µM (active).
Take `O=C(Cn1ncc2c3ccccc3n(Cc3ccccc3)c2c1=O)NC1CCCCCC1`: the Potency entry is “inactive”.
For `COc1ccc(NC(=O)Cn2c(=O)n(Cc3ccc(C(=O)NCc4ccccc4Cl)cc3)c(=O)c3ccccc32)cc1` the value was 25.1 µM (active); for `CCCOc1ccc(NC(=O)CC2C(=O)N(c3ccccc3)C(=O)N2Cc2ccco2)cc1` (stereo not drawn), “inactive”.
For `COc1ccccc1N1CCN(C2C(=O)c3ccccc3N2C(C)=O)CC1` (stereo not drawn) the value was “inactive”; for `COc1ccc(-c2nc(SCC(=O)N3CCCCC3C)n[nH]2)cc1` (stereo not drawn), “inactive”.
Take `O=C(Nc1ccc(Br)cc1)c1ccc(Br)c(S(=O)(=O)NCc2ccccc2)c1`: the Potency was 12.6 µM (active).
For `COc1ccccc1Oc1nc(-c2cccnc2)nc2ccccc12` the value was “inactive”; for `O=C(CSc1nc(Nc2ccc(F)c(F)c2)c2ccccc2n1)c1ccc(Cl)cc1`, “inactive”.
As for `Fc1ccc(CSc2nc(NCc3ccccc3)c3ccccc3n2)cc1`, the Potency entry was “inactive”.
As for `Cc1ccc(Cn2c(C)c3cnn(CC(=O)NCc4ccccc4)c(=O)c3c2C)cc1`, the entry is “inactive”.
As for `CCN(CC)S(=O)(=O)c1ccc2c(c1)N(CC(=O)NCC(C)c1ccccc1)C(=O)CO2` (stereo not drawn), the entry is “inactive”; as for `Cc1ccc(C(=O)Nc2ccc(C(=O)O)cc2)cc1S(=O)(=O)Nc1ccccc1`, “inactive”; as for `CCN1CCc2nc3sc(C(=O)Nc4ccccc4OC(F)(F)F)c(N)c3cc2C1`, “inactive”.
As for `O=C(COC(=O)CCCSc1nc2ccccc2[nH]1)Nc1ccc(Oc2ccccc2)cc1`, the figure is 15.8 µM (active); as for `COc1ccc(C(=O)Nc2ccccc2C(=O)N/N=C/c2ccc(O)c(OC)c2)cc1`, “inactive”; as for `O=C(Nc1cccc(NC(=O)c2ccc(Br)cc2)c1)c1ccccc1`, “inactive”.
As for `c1ccc2c(NCC3CCCO3)nc(-c3ccncc3)nc2c1` (stereo not drawn), the Potency entry is “inactive”.
`COc1ccc(Cc2nc3ccc(C(=O)NCc4ccccc4C)cc3o2)cc1`: the Potency entry is “inactive”.
Take `CCc1ccccc1NC(=O)N1CCC2(CC1)Oc1ccccc1C(=O)N2Cc1ccccc1F`: the Potency result was “inactive”.
With `COc1ccc(N(C(=O)c2cccnc2)S(=O)(=O)c2ccc3c(c2)n(C)c(=O)n3C)cc1`, the Potency entry is “inactive”.
Take `CCOc1ccc2nc(Nc3nc4ccc(NC(C)=O)cc4s3)sc2c1`: the Potency result was “inactive”.
As for `COc1ccc(-c2nn(-c3ccccc3)cc2/C=C\C(=O)Nc2ccc(C(=O)O)cc2)cc1`, the entry is “inactive”.
For `O=C(Nc1ccccc1)Nc1nnc(COc2ccccc2F)s1` the value was 14.1 µM (active); for `CCc1ccc(-c2cc(C(=O)NCc3ccco3)c3ccccc3n2)s1`, 28.2 µM (active); for `Cc1ccc(C(=O)N2c3ncnn3C3(CCCCC3)[C@@H]3CCCC[C@@H]32)cc1`, “inactive”.
As for `Clc1ccc(CSc2nncn3c2cc2occc23)cc1`, the entry is “inactive”; as for `COc1ccc(NC(=O)Nc2ccc3nsnc3c2)cc1`, “inactive”.
With `O=C(O)c1ccc(NC(=O)c2cn(-c3ccccc3)nc2-c2ccc(Cl)cc2)cc1`, the Potency entry was “inactive”.
With `Cn1sc(=O)c2cc(S(=O)(=O)NC3CC3)ccc21`, the Potency was 28.2 µM (active).
For the compound `Cc1ccc(Cl)cc1N1CCN(C(=O)C2CCC(CNS(=O)(=O)c3cccs3)CC2)CC1` (stereo not drawn), the Potency entry was “inactive”.
As to `CC(C)S(=O)(=O)c1csc(NC(=O)Nc2ccc(Cl)cc2)c1Cl`, the Potency is 31.6 µM (active).
For `N#C/C(=C\c1ccccc1C(F)(F)F)C(=O)Nc1ccccc1F` the value was “inactive”.
For `COc1ccc(/C=N/S(=O)(=O)c2ccccc2)cc1OC` the value was “inactive”.
`CCOc1ccc(CNC(=O)Cn2cc3c(n2)-c2c(oc(C(=O)N4CCCC4)c2C)CC3)cc1`: the Potency entry was “inactive”.
Consider `O=c1[nH]c(=O)c2nc3ccccc3nc2[nH]1`, for which the Potency result was “inactive”.
For `C(=N\N1CCN(c2ccccn2)CC1)/C1=C(N2CCOCC2)C(=C/c2ccccc2)/CC1` the value was “inactive”.
In the case of `O=C(COC(=O)c1ccccc1)Nc1cccc(S(=O)(=O)N2CCOCC2)c1`, the Potency entry is “inactive”.
As for `COc1ccccc1C(=O)NCCn1cc(SCc2ccccc2Cl)c2ccccc21`, the entry is “inactive”.
For `O=C(Nc1ccccc1)Nc1nc2ccccc2s1` the value was “inactive”; for `CN(C)c1cccc(C(=O)Nc2nc3ccc(S(=O)(=O)NC(C)(C)C)cc3s2)c1`, “inactive”; for `COc1ccc(-n2c(SCC(N)=O)nc3c(oc4ccccc43)c2=O)cc1`, “inactive”.
Regarding `COc1ccc(C2CC(=O)N(Cc3ccccc3C)c3c2c(C)nn3-c2nc(C)cc(C)n2)c(OC)c1` (stereo not drawn), the Potency result is “inactive”.
Regarding `Cc1cccc(NC(=O)Nc2cccc(Oc3c(F)c(F)c(F)c(F)c3F)c2)c1`, the Potency was 8.91 µM (active).
As for `Cc1nc(SCCOc2ccc(Cl)cc2)[nH]c(=O)c1Cc1ccccc1`, the entry is “inactive”; as for `CNc1nc(-c2ccccc2OC)nc2ccccc12`, “inactive”.
For `Cc1ccc(N(CC(=O)NCC(C)c2ccccc2)S(=O)(=O)N(C)C)cc1` (stereo not drawn) the value was “inactive”.
